Assay results from PubChem BioAssay (NCI).
Compounds without any hit were thinned out: in the full panel of roughly 83,000, 20% have a hit.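 Note: values are percent growth. 100 is the growth of untreated cells, values between 100 and 0 indicate rising inhibition; between -100 and 0 indicates cell death.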 Unmarked numbers belong to inactive results. The source made the active and inactive calls. How the source made its calls: active means growth percent below 10; inactive means the rest.

Each molecule was assayed on SN12C renal (assay: NCI-60 one-dose screen, 48 h (100 = growth as untreated, 0 = no growth, -100 = all killed)). Conditions: 10 µM.

Row | Structure (SMILES) | growth
1 | CN(C)CCN=c1nc2c(c(N)n1-c1ccccc1)c(=S)n(-c1ccccc1)c(=S)n2-c1ccccc1 | 52.3%
2 | CC1(O)CCC2CC3OC3(C)CCC3OC3(C)CCC1C2(C)C (configuration not stated) | 104%
3 | C(CCCC1=NCCO1)CCCC1=NCCO1 | 102%
4 | COc1ccc(Nc2cc(C)nc(NCCCNc3ccnc4cc(Cl)ccc34)n2)cc1 | 1.94% (active)
5 | N#Cc1cc(-c2cc3ccccc3o2)oc1N | 8.73% (active)
6 | CC1(C)N=C(N)N=C(N)N1c1ccc(CCc2ccccc2)c(Cl)c1 | 18.9%
7 | O=C1Nc2ccccc2C1=NC1CCCCC1 | 107%
8 | COc1ccc(Nc2ccnc(NCCNc3ccnc4cc(Cl)ccc34)n2)cc1 | 57.7%
9 | Nc1nc(N)c(NC(=O)CNc2ccc(C(=O)O)cc2)c(N)n1 | 97.1%
10 | CCN(CC)CCNC(=O)c1ccc(NC(C)=O)cc1 | 94.6%
11 | c1ccc(CP(Cc2ccccc2)c2ccccc2)cc1 | 100%
12 | COc1ccc2c(c1)[n+]([O-])c(C#N)c(NC(=O)c1ccco1)[n+]2[O-] | 110%
13 | NC(=S)N=Nc1c(O)c2ccccc2c2ccccc12 | -88.7% (active)
14 | CCCCOc1ccc(NC(=O)Nc2nnc(C)s2)cc1 | 93.3%
15 | CCOC(=O)C(CSC(c1ccccc1)(c1ccccc1)c1ccccc1)NC(=O)C(CSC(c1ccccc1)(c1ccccc1)c1ccccc1)NC(c1ccccc1)(c1ccccc1)c1ccccc1 (configuration not stated) | 110%
16 | N#Cc1ncc(-c2cc(F)c(F)c(F)c2)c(NC2CCCCCC2)n1 | 83.6%
17 | O=C1/C(=C\c2ccccc2)CN(C(=O)c2ccccc2F)C/C1=C\c1ccccc1 | 6.12% (active)
18 | COc1ccc(/C=C/C(C)=N/OCC(=O)O)cc1 | 105%
19 | COc1ccc(-c2nn(-c3cccc(NC(=O)Nc4ccc(Cl)c(C(F)(F)F)c4)c3)cc2-c2ccncc2)cc1Cl | 21.1%

Row | Structure (SMILES) | growth
20 | CS(=O)(=O)Nc1ccc(Nc2c3ccccc3nc3cc([N+](=O)[O-])ccc23)cc1 | 20.3%
21 | Cc1ccc(C)c(C(O)(c2cc(C)ccc2C)C2(O)CCCCC2)c1 | 96.8%
22 | CC1CC(=O)OC(C)C1 (configuration not stated) | 109%
23 | Cc1cs/c(=N\NC(=O)c2cc(-c3cc4ccccc4o3)nn2-c2ccccc2)n1-c1ccccc1 | 96.7%
24 | CN(C)c1ccc(N=C2C=CC(=O)c3ccccc32)cc1 | 55.4%
25 | Cc1ccc(NC(=O)NC2CCCCC2)cc1 | 106%
26 | COc1ccc(/C=C2/CN(C(=O)c3ccc(C)cc3)C/C(=C\c3ccc(OC)cc3)C2=O)cc1 | 90.7%
27 | Cc1ccc(Nc2cc(C)nc(NCCCNc3ccnc4cc(Cl)ccc34)n2)cc1 | -81% (active)
28 | O=C1/C(=C\c2ccc(F)cc2)CN(C(=O)c2ccccc2F)C/C1=C\c1ccc(F)cc1 | -57.1% (active)
29 | c1ccc([I+]c2ccccc2)cc1 | 96.7%
30 | Cc1[nH]nc2c1C(c1cnn(C)c1)C(C#N)=C(N)O2 (configuration not stated) | 103%
31 | CCOC(=O)N1C/C(=C/c2ccc(OC)cc2)C(=O)/C(=C/c2ccc(OC)cc2)C1 | 50.2%
32 | COc1ccc(Nc2ncnc3c2c(SC)nn3-c2ccccc2)cc1 | 83.8%
33 | CSC1=NCCCC1 | 110%
34 | Clc1nc(Cl)c2c(ncn2C/C=C\Cn2cnc3c(Cl)nc(Cl)nc32)n1 | -5.17% (active)
35 | O=C(O)CCCCSc1ncnc2nc[nH]c12 | 107%
36 | CN(C)CCS(=O)(=O)CCN(C)C | 97.2%
37 | Clc1ccc(Nc2ccnc(NCCCNc3ccnc4cc(Cl)ccc34)n2)cc1 | -51.6% (active)

The molecules below were run on UO-31 renal in the same assay as above. Conditions: 10 µM.

Row | Structure (SMILES) | growth
38 | C(CCCC1=NCCO1)CCCC1=NCCO1 | 90.9%
39 | COc1ccc(Nc2cc(C)nc(NCCCNc3ccnc4cc(Cl)ccc34)n2)cc1 | -73.5% (active)
40 | CC1(C)N=C(N)N=C(N)N1c1ccc(CCc2ccccc2)c(Cl)c1 | 87.9%
41 | O=C1Nc2ccccc2C1=NC1CCCCC1 | 55.5%
42 | COc1ccc(Nc2ccnc(NCCNc3ccnc4cc(Cl)ccc34)n2)cc1 | 44.8%
43 | Nc1nc(N)c(NC(=O)CNc2ccc(C(=O)O)cc2)c(N)n1 | 94.1%
44 | c1ccc(CP(Cc2ccccc2)c2ccccc2)cc1 | 73.8%
45 | NC(=S)N=Nc1c(O)c2ccccc2c2ccccc12 | 42.5%
46 | CCOC(=O)C(CSC(c1ccccc1)(c1ccccc1)c1ccccc1)NC(=O)C(CSC(c1ccccc1)(c1ccccc1)c1ccccc1)NC(c1ccccc1)(c1ccccc1)c1ccccc1 (configuration not stated) | 94.8%
47 | N#Cc1ncc(-c2cc(F)c(F)c(F)c2)c(NC2CCCCCC2)n1 | 89.4%
48 | O=C1/C(=C\c2ccccc2)CN(C(=O)c2ccccc2F)C/C1=C\c1ccccc1 | 12.4%
49 | COc1ccc(/C=C/C(C)=N/OCC(=O)O)cc1 | 95.9%
50 | COc1ccc2c(c1)nc(N)c1c3cccnc3cn21 | 42.3%
51 | COc1ccc(-c2nn(-c3cccc(NC(=O)Nc4ccc(Cl)c(C(F)(F)F)c4)c3)cc2-c2ccncc2)cc1Cl | -11.2% (active)
52 | CS(=O)(=O)Nc1ccc(Nc2c3ccccc3nc3cc([N+](=O)[O-])ccc23)cc1 | 16.6%
53 | Cc1ccc(C)c(C(O)(c2cc(C)ccc2C)C2(O)CCCCC2)c1 | 87.7%
54 | CC1CC(=O)OC(C)C1 (configuration not stated) | 94.1%
55 | CN(C)c1ccc(N=C2C=CC(=O)c3ccccc32)cc1 | 48.8%
56 | Cc1ccc(NC(=O)NC2CCCCC2)cc1 | 96%
57 | COc1ccc(/C=C2/CN(C(=O)c3ccc(C)cc3)C/C(=C\c3ccc(OC)cc3)C2=O)cc1 | 58.5%
58 | Cc1ccc(Nc2cc(C)nc(NCCCNc3ccnc4cc(Cl)ccc34)n2)cc1 | -95% (active)
59 | O=C1/C(=C\c2ccc(F)cc2)CN(C(=O)c2ccccc2F)C/C1=C\c1ccc(F)cc1 | -72.6% (active)
60 | c1ccc([I+]c2ccccc2)cc1 | 45.9%
61 | Cc1[nH]nc2c1C(c1cnn(C)c1)C(C#N)=C(N)O2 (configuration not stated) | 81.3%
62 | CCOC(=O)N1C/C(=C/c2ccc(OC)cc2)C(=O)/C(=C/c2ccc(OC)cc2)C1 | 17.1%
63 | COc1ccc(Nc2ncnc3c2c(SC)nn3-c2ccccc2)cc1 | 77.2%
64 | CSC1=NCCCC1 | 86.8%
65 | O=C(O)CCCCSc1ncnc2nc[nH]c12 | 70%
66 | CN(C)CCS(=O)(=O)CCN(C)C | 113%
67 | Clc1ccc(Nc2ccnc(NCCCNc3ccnc4cc(Cl)ccc34)n2)cc1 | -46.2% (active)
